Assay results: PubChem BioAssay
Potency and affinity values are given separately. Values without a mark were called inactive.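 Rule for the calls, unless noted: active = a dose-response fit showing signal loss, with half-maximal concentration no higher than twice the top tested dose; inconclusive = flat fit between 30% and 70% signal loss, or poor fit; inactive = the rest.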

Assay: C. neoformans lysis by adenylate kinase leakage – AK release luminescence, cherry-picks, dose response (AID 687000;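 active = fitted dose curve reaches 40% lysis signal rise at or below the highest valid concentration tested for that sample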;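 note: luminescent detection of adenylate kinase leaking from lysed yeast; 0% = median neutral control signal and 100% = double that signal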)
Settings: 4 h, 100% = twice the neutral-control signal; series mostly up to 15 µM; lysis activity: at the top concentration
With `CCc1ccc(C(=O)NC(=S)Nc2ccccc2N2CCOCC2)cc1` the “lysis activity” value was -14.5%. With `CC(NC(=O)COc1ccccc1C(C)(C)C)c1ccccc1` (stereo not given) the “lysis activity” value was -30.6% [at 23.5 µM]. For `Cc1ccc(S(=O)(=O)N2CC[C@@H]3[C@H]2c2cc(-c4ccccc4F)ccc2N[C@@H]3CO)cc1`, the “lysis activity” value was -43.7%. In the case of `COc1cccc(NC(=O)CN2CCN(S(=O)(=O)c3ccc(C(C)C)cc3)CC2)c1`, the “lysis activity” value is reported as -3.04%. In the case of `CC12CC3CC(C)(C1)CC(C(=O)NC(=S)N1CCCCC1)(C3)C2`, the “lysis activity” value is reported as 3.12%. In the case of `O=C(CN(c1ccc(F)cc1)S(=O)(=O)c1ccccc1)NC1CC2CCC1C2` (stereo not given), the “lysis activity” value is reported as -22.3%. In the case of `O=C(C[C@H]1CC[C@H]2[C@@H](COC[C@H](O)CN2C(=O)Nc2ccc3c(c2)OCO3)O1)N1CCN(c2ccccc2)CC1`, the “lysis activity” value is reported as 21.3%. For `C[C@@H]1CN([C@H](C)CO)C(=O)c2cccc(NC(=O)c3ccncc3)c2O[C@H]1CN(C)C(=O)Nc1ccc(C(F)(F)F)cc1`, the “lysis activity” value was 12.9%. With `CCc1ccc(NC(=O)[C@H](C)NC(=O)C2CCN(C(=O)[C@@H](N)C(C)C)CC2)cc1` the “lysis activity” value was -1.92%. With `O=C(Oc1ccc2c3c(c(=O)oc2c1)CCCC3)c1ccco1` the “lysis activity” value was -44.6%. In the case of `O=C1CCC(C(=O)Nc2ccc([N+](=O)[O-])cc2)N1` (stereo not given), the “lysis activity” value is reported as -3.3%. With `CCCC(=O)Nc1ccc2c(c1)OC[C@@H](C)N(Cc1ccccn1)C[C@@H](C)[C@H](OC)CN(C)C2=O` the “lysis activity” value was 9.99%. With `CCN(C(=O)CSc1ncnc2c1cnn2-c1ccccc1)C1CCS(=O)(=O)C1` (stereo not given) the “lysis activity” value was 1.12%. With `Cc1ccc(C(=O)n2nnc3ccccc32)cc1[N+](=O)[O-]` the “lysis activity” value was 8.02%. For `COC(=O)C1=C(C)N(Cc2ccc(F)cc2)C(=S)NC1c1cccc(OC)c1` (stereo not given), the “lysis activity” value was 10.3% [at 16 µM]. For `O=C(COc1ccc2c(c1)CCC2)NCc1ccccc1`, the “lysis activity” value was -13%. In the case of `O=C(c1cccs1)N1CCN(c2nc3ccccc3s2)CC1`, the “lysis activity” value is reported as 5.84%. In the case of `COc1cccc(S(=O)(=O)Nc2ccc3c(c2)OC[C@@H](C)NC[C@H](C)[C@@H](OC)CN(C)C3=O)c1`, the “lysis activity” value is reported as -1.17%. With `Cc1cccc(C)c1NC(=O)C1CCCCN1C` (stereo not given) the “lysis activity” value was 1.38%. In the case of `COc1ccc(NC(=O)CSc2ncnc3c2cnn3CCc2ccccc2)cc1`, the “lysis activity” value is reported as -11.5%. With `CNC[C@@H]1Oc2c(NS(=O)(=O)c3ccc(Cl)cc3)cccc2C(=O)N([C@H](C)CO)C[C@H]1C` the “lysis activity” value was -4.15%. In the case of `COc1ccc(N(C)C(=O)c2cn(CC(C)C)c(=O)c3cc(OC)c(OC)cc23)c(OC)c1`, the “lysis activity” value is reported as -2.19%. With `Cc1noc(C)c1NC(=O)N(C)C[C@@H]1Oc2ccc(NC(=O)NC(C)C)cc2CC(=O)N([C@@H](C)CO)C[C@@H]1C` the “lysis activity” value was 16.9%. With `COc1ccc(CN(C)C[C@H]2Oc3ccc(NS(C)(=O)=O)cc3CC(=O)N([C@@H](C)CO)C[C@H]2C)cc1` the “lysis activity” value was 0.984%. With `CN(C)CCCn1c(=O)n(C2CCCCC2)c(=O)c2c3c(sc21)CCCCC3` the “lysis activity” value was 14%. For `O=S1(=O)CCC(N=Cc2cc(Br)ccc2O)C1` (stereo not given), the “lysis activity” value was -23%. With `C[C@H]1CN([C@@H](C)CO)S(=O)(=O)c2ccc(Br)cc2O[C@H]1CN(C)S(=O)(=O)c1ccccc1F` the “lysis activity” value was -7.03%. With `Cc1ccc2c(C)c(C(=O)N3CCN(Cc4ccccn4)CC3)oc2c1C` the “lysis activity” value was -21.7%. With `CNC(=O)CN(c1ccccc1)S(=O)(=O)c1ccc(F)cc1` the “lysis activity” value was 2.72% [at 16 µM]. For `CNC[C@@H]1OCCCC[C@@H](C)Oc2ccc(NC(=O)NC(C)C)cc2C(=O)N([C@@H](C)CO)C[C@H]1C`, the “lysis activity” value was -2.13%. For `COc1ccc(C2CC(c3cccs3)=NN2C(=O)c2ccco2)cc1OC` (stereo not given), the “lysis activity” value was 4.54%. With `CCC(C)c1ccc(NC(=S)N2CCN(c3ccccn3)CC2)cc1` (stereo not given) the “lysis activity” value was -16.5%. For `C[C@H](NC(=O)C[C@H]1CC[C@@H](NC(=O)Cc2ccccn2)[C@@H](CO)O1)c1ccccc1`, the “lysis activity” value was 4.58%. For `O=C(C[C@@H]1CC[C@@H](NC(=O)c2cccnc2)[C@@H](CO)O1)NCCN1CCCCC1`, the “lysis activity” value was -3.28%. For `O=C(C[C@@H]1CC[C@H](NC(=O)Cc2ccccn2)[C@@H](CO)O1)NCCc1ccccc1`, the “lysis activity” value was 2.96%. In the case of `O=C(Nc1ccc2ncccc2c1)c1ccccc1`, the “lysis activity” value is reported as 0.891%. With `CCC(=O)N1[C@H](CN(C)C(C)=O)[C@@H](c2ccc(C3=CCCCC3)cc2)[C@@H]1CO` the “lysis activity” value was -2.02%. In the case of `O=C(CSc1ncnc2c1cnn2-c1ccccc1)NCC1CCCO1` (stereo not given), the “lysis activity” value is reported as 2.36%. In the case of `C[C@H](CO)N1C[C@H](C)[C@@H](CN(C)C(=O)Nc2ccc3c(c2)OCO3)Oc2ccc(NS(=O)(=O)c3cccs3)cc2C1=O`, the “lysis activity” value is reported as 0.184%. For `Cc1cc(OCC(=O)NC(C)c2ccccc2)ccc1[N+](=O)[O-]` (stereo not given), the “lysis activity” value was -0.041%.

Assay: viability loss in HepG2 hepatoma cells – cell-based, cherry-picks, set 2, cytotoxicity control, dose response (AID 687002)
Settings: ATP luminescence (CellTiter-Glo), 48 h; series mostly up to 26 µM; activity change, negative = cytotoxicity: at the top concentration
With `CCc1ccc(C(=O)NC(=S)Nc2ccccc2N2CCOCC2)cc1` the “activity change, negative = cytotoxicity” value was 7.94%. For `CC(NC(=O)COc1ccccc1C(C)(C)C)c1ccccc1` (stereo not given), the “activity change, negative = cytotoxicity” value was 10.1% [at 42 µM]. In the case of `Cc1ccc(S(=O)(=O)N2CC[C@@H]3[C@H]2c2cc(-c4ccccc4F)ccc2N[C@@H]3CO)cc1`, the “activity change, negative = cytotoxicity” value is reported as 14.7% [at 23.5 µM]. With `COc1cccc(NC(=O)CN2CCN(S(=O)(=O)c3ccc(C(C)C)cc3)CC2)c1` the “activity change, negative = cytotoxicity” value was -4.82%. With `CC12CC3CC(C)(C1)CC(C(=O)NC(=S)N1CCCCC1)(C3)C2` the “activity change, negative = cytotoxicity” value was 10%. For `O=C(CN(c1ccc(F)cc1)S(=O)(=O)c1ccccc1)NC1CC2CCC1C2` (stereo not given), the “activity change, negative = cytotoxicity” value was -16.9%. For `O=C(C[C@H]1CC[C@H]2[C@@H](COC[C@H](O)CN2C(=O)Nc2ccc3c(c2)OCO3)O1)N1CCN(c2ccccc2)CC1`, the “activity change, negative = cytotoxicity” value was 8.96%. For `C[C@@H]1CN([C@H](C)CO)C(=O)c2cccc(NC(=O)c3ccncc3)c2O[C@H]1CN(C)C(=O)Nc1ccc(C(F)(F)F)cc1`, the “activity change, negative = cytotoxicity” value was -2.45% [at 23.5 µM]. In the case of `CCc1ccc(NC(=O)[C@H](C)NC(=O)C2CCN(C(=O)[C@@H](N)C(C)C)CC2)cc1`, the “activity change, negative = cytotoxicity” value is reported as -1.76%. With `O=C(Oc1ccc2c3c(c(=O)oc2c1)CCCC3)c1ccco1` the “activity change, negative = cytotoxicity” value was -0.577%. For `O=C1CCC(C(=O)Nc2ccc([N+](=O)[O-])cc2)N1` (stereo not given), the “activity change, negative = cytotoxicity” value was 2.88%. With `CCCC(=O)Nc1ccc2c(c1)OC[C@@H](C)N(Cc1ccccn1)C[C@@H](C)[C@H](OC)CN(C)C2=O` the “activity change, negative = cytotoxicity” value was 3.89%. In the case of `CCN(C(=O)CSc1ncnc2c1cnn2-c1ccccc1)C1CCS(=O)(=O)C1` (stereo not given), the “activity change, negative = cytotoxicity” value is reported as -18.7%. In the case of `Cc1ccc(C(=O)n2nnc3ccccc32)cc1[N+](=O)[O-]`, the “activity change, negative = cytotoxicity” value is reported as -0.078%. For `COC(=O)C1=C(C)N(Cc2ccc(F)cc2)C(=S)NC1c1cccc(OC)c1` (stereo not given), the “activity change, negative = cytotoxicity” value was 2.35%. In the case of `O=C(COc1ccc2c(c1)CCC2)NCc1ccccc1`, the “activity change, negative = cytotoxicity” value is reported as 1.53%. With `O=C(c1cccs1)N1CCN(c2nc3ccccc3s2)CC1` the “activity change, negative = cytotoxicity” value was 9.92%. In the case of `COc1cccc(S(=O)(=O)Nc2ccc3c(c2)OC[C@@H](C)NC[C@H](C)[C@@H](OC)CN(C)C3=O)c1`, the “activity change, negative = cytotoxicity” value is reported as -3.68%. With `Cc1cccc(C)c1NC(=O)C1CCCCN1C` (stereo not given) the “activity change, negative = cytotoxicity” value was 1.01%. For `COc1ccc(NC(=O)CSc2ncnc3c2cnn3CCc2ccccc2)cc1`, the “activity change, negative = cytotoxicity” value was -14.2%. For `CNC[C@@H]1Oc2c(NS(=O)(=O)c3ccc(Cl)cc3)cccc2C(=O)N([C@H](C)CO)C[C@H]1C`, the “activity change, negative = cytotoxicity” value was -3.86%. With `COc1ccc(N(C)C(=O)c2cn(CC(C)C)c(=O)c3cc(OC)c(OC)cc23)c(OC)c1` the “activity change, negative = cytotoxicity” value was -15.6%. For `Cc1noc(C)c1NC(=O)N(C)C[C@@H]1Oc2ccc(NC(=O)NC(C)C)cc2CC(=O)N([C@@H](C)CO)C[C@@H]1C`, the “activity change, negative = cytotoxicity” value was -13.1% [at 23.5 µM]. For `COc1ccc(CN(C)C[C@H]2Oc3ccc(NS(C)(=O)=O)cc3CC(=O)N([C@@H](C)CO)C[C@H]2C)cc1`, the “activity change, negative = cytotoxicity” value was 11.4%. For `CN(C)CCCn1c(=O)n(C2CCCCC2)c(=O)c2c3c(sc21)CCCCC3`, the “activity change, negative = cytotoxicity” value was 3.46%. For `O=S1(=O)CCC(N=Cc2cc(Br)ccc2O)C1` (stereo not given), the “activity change, negative = cytotoxicity” value was 2.1%. With `C[C@H]1CN([C@@H](C)CO)S(=O)(=O)c2ccc(Br)cc2O[C@H]1CN(C)S(=O)(=O)c1ccccc1F` the “activity change, negative = cytotoxicity” value was -1.48%. For `Cc1ccc2c(C)c(C(=O)N3CCN(Cc4ccccn4)CC3)oc2c1C`, the “activity change, negative = cytotoxicity” value was -0.842%. With `CNC(=O)CN(c1ccccc1)S(=O)(=O)c1ccc(F)cc1` the “activity change, negative = cytotoxicity” value was -3.8% [at 28.5 µM]. For `CNC[C@@H]1OCCCC[C@@H](C)Oc2ccc(NC(=O)NC(C)C)cc2C(=O)N([C@@H](C)CO)C[C@H]1C`, the “activity change, negative = cytotoxicity” value was 15.1%. In the case of `COc1ccc(C2CC(c3cccs3)=NN2C(=O)c2ccco2)cc1OC` (stereo not given), the “activity change, negative = cytotoxicity” value is reported as -2.37%. In the case of `CCC(C)c1ccc(NC(=S)N2CCN(c3ccccn3)CC2)cc1` (stereo not given), the “activity change, negative = cytotoxicity” value is reported as -9.79%. In the case of `C[C@H](NC(=O)C[C@H]1CC[C@@H](NC(=O)Cc2ccccn2)[C@@H](CO)O1)c1ccccc1`, the “activity change, negative = cytotoxicity” value is reported as 1.84%. In the case of `O=C(C[C@@H]1CC[C@@H](NC(=O)c2cccnc2)[C@@H](CO)O1)NCCN1CCCCC1`, the “activity change, negative = cytotoxicity” value is reported as -4.87%. For `O=C(C[C@@H]1CC[C@H](NC(=O)Cc2ccccn2)[C@@H](CO)O1)NCCc1ccccc1`, the “activity change, negative = cytotoxicity” value was -2.79%. With `O=C(Nc1ccc2ncccc2c1)c1ccccc1` the “activity change, negative = cytotoxicity” value was 4.85%. In the case of `CCC(=O)N1[C@H](CN(C)C(C)=O)[C@@H](c2ccc(C3=CCCCC3)cc2)[C@@H]1CO`, the “activity change, negative = cytotoxicity” value is reported as 1.61%. For `O=C(CSc1ncnc2c1cnn2-c1ccccc1)NCC1CCCO1` (stereo not given), the “activity change, negative = cytotoxicity” value was 19.5%. For `C[C@H](CO)N1C[C@H](C)[C@@H](CN(C)C(=O)Nc2ccc3c(c2)OCO3)Oc2ccc(NS(=O)(=O)c3cccs3)cc2C1=O`, the “activity change, negative = cytotoxicity” value was -8.84%. For `Cc1cc(OCC(=O)NC(C)c2ccccc2)ccc1[N+](=O)[O-]` (stereo not given), the “activity change, negative = cytotoxicity” value was 5.47%.
